DT40 TDP1 CPT = DT40-hTDP1 cell growth loss with CPT; chicken DT40 Tdp1-/-;hTDP1 cells + 20 nM CPT, ATP luminescence, 48 h; Potency, µM (titrated, usually from 46.2 µM), for the others: at the highest dose activity change, negative = growth inhibition, hits mostly inhibitors; 420,000 compounds, 12% hits; also: potency is read from the fitted curve at half-maximal effect; nearly all actives have a fitted effect of over 55% in size
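Chicken DT40 Tdp1-/- cells stably complemented with human TDP1 were seeded at 400 cells/well in medium containing 20 nM camptothecin, exposed to pin-transferred compounds, and grown at 37 °C for at least 48 hr. Viability was read as ATP luminescence.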
HT1080NT lethal = kills 2HG-producing HT-1080-NT fibrosarcoma cells; HT-1080-NT fibrosarcoma viability, CellTiter-Glo ATP luminescence, 48 h; Potency, µM (highest dose often 46.1 µM), for inactives: at the highest dose activity, negative = less viability, usual class: cytotoxic; 360,000 compounds, 1.6% hits;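 also: NT is the 2HG producing partner of a matched IDH1 knockdown line; potency is read from the fitted curve at half-maximal effect; 0% = DMSO-treated cells and -100% = media-only wells without cells; nearly all actives have a fitted effect of over 55% in size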
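Viability of the 2HG-overproducing fibrosarcoma line after 48 hours of compound exposure at 37 degrees C was determined by luminescence with CellTiter-Glo, and concentration-effect curves were then fitted and categorized.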
HT1080 IDH1KD tx = HT-1080 IDH1 knockdown cell toxicity (counter line). 360,000 compounds, 2% hits. HT-1080 IDH1 knockdown viability, ATP luminescence, 48 h. AID 686971. Potency, µM (top dose mostly 46.1 µM), inactives show at the top dose activity, negative = toxicity, usual class: cytotoxic;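 also: potency is read from the fitted curve at half-maximal effect; 0% = DMSO wells and -100% = cell-free medium wells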
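IDH1KD HT-1080 cells, 750/well, RPMI + 5% FBS; compound pinned after 2 h settling; 48 h, 37 °C; CellTiter-Glo luminescence; % activity normalised to DMSO and no-cell wells; curves fitted, classed by r2 and efficacy.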
IL-1B inflam inh = inflammasome signaling inhibition, IL-1 beta readout. THP-1 LPS/ATP IL-1B secretion, AlphaLISA, 16 h; stronger effect = lower value. activity change, % at 57.5 µM. 360,000 compounds, 4.7% hits. AID 743279; in the data active = activity change below about -50%; inconclusive = mostly about -30% to -49%
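THP-1 cells pretreated 1 hr with compounds (up to 57.5 uM final), then stimulated with LPS (250 ng/mL final) plus ATP (1.25 mM final); secreted IL-1B measured by AlphaLISA after 16 hr, decreased signal indicating inhibition.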
DT40 TDP1 no CPT = qHTS for Inhibitors of human tyrosyl-DNA phosphodiesterase 1 (TDP1): qHTS in cells in absence of CPT; Potency, µM (titrated, usually from 46.2 µM), without a hit: at the highest dose activity change, negative = growth inhibition, usual class: inhibitors; DT40 Tdp1-/- hTDP1 cells, no CPT, ATP luminescence, 48 h; 420,000 compounds, 15% hits; also: potency is read from the fitted curve at half-maximal effect; nearly all actives have a fitted effect of over 55% in size
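No-CPT arm: Tdp1-/-;hTDP1 DT40 cells (400/well) plus compounds, incubated ≥48 hr at 37 °C. Readout CellTiter-Glo luminescence.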
ELG1 repair inh = blocks ELG1-dependent DNA repair in HEK293T cells | HEK293T ELG1-luciferase reporter, luminescence, 16 h; DNA damage induced by 5-fluorouridine | Potency, µM (titrated, usually from 46.1 µM), inactives show at the top dose activity change, negative = inhibition, actives largely listed as inhibitors | 330,000 compounds, 2.3% hits | AID 504467; also: potency is read from the fitted curve at half-maximal effect; nearly all actives have a fitted effect of over 55% in size
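Quantitative HTS, concentration-response format. 2,000 cells/well co-treated with 5-fluorouridine and compound, 16 hr in 5% CO2 at 37 °C; ONE-Glo luminescence read after 30 min.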
Starred values were filed as active, the others as inactive; ? = inconclusive; . = not tested or not shown; [ ] = dose if it differs, or a comment. This is a sample that favours compounds with a hit; in the whole collection about 19% have one here. Unless noted, calls follow the shape of the dose curve; as a rule, active = well fitted curve in the direction sought with a large enough effect; inconclusive = small, poorly fitted or top-dose-only effect, or another doubt; inactive = no such curve, though single readings can be large; an effect the other way counts as inactive or inconclusive. Unless noted, % is scaled to controls: 0 for no effect and ±100 for the full control effect.

SMILES	DT40 TDP1 CPT	HT1080NT lethal	HT1080 IDH1KD tx	IL-1B inflam inh	DT40 TDP1 no CPT	ELG1 repair inh
Nn1c(Cc2cccc3ccccc23)nnc1SCc1c(Cl)cccc1Cl	?	?	-23%	-17	16µM*	-12%
Cc1ccc(C(=O)Nc2cc(-c3cn4cccnc4n3)ccc2C)cc1C	?	.	.	.	-29%	.
COc1ccc(C(=O)Nc2ccccc2C(=O)N/N=C/c2ccco2)cc1	-20%	9.2µM*	?	19	?	?
O=C(COC(=O)c1cc(S(=O)(=O)N2CCOCC2)ccc1F)NCc1ccc2c(c1)OCO2	-2%	0%	0%	-12	0%	-2%
O=C(C1CCCCC1)N1C[C@@H](n2cc(-c3ccc(F)cc3)nn2)[C@H](O)C[C@@H]1c1ccccc1	?	-21%	?	-16	?	.
CCC(C)NC(=O)CSc1nnc(-c2cc(-c3cccs3)nc3ccccc23)o1 (configuration not stated)	?	0%	-4%	-10	18µM*	?
COC/C=C/C1=CC2=CC(=O)C(C)(OC(=O)c3cnc4ccccc4n3)C(=O)C2=CN1CCOC (configuration not stated)	?	0%	0%	0	?	.
O=S(=O)(NCC1CCCO1)c1ccc(-c2ccc(Cl)cc2)cc1 (configuration not stated)	12µM*	-19%	-1%	6	13µM*	?
CN(CCc1ccccc1)C(=O)c1ccc(NC(=O)Cc2ccc(NC(=O)C3CCCN(C(=O)c4ccccc4)C3)cc2)cc1 (configuration not stated)	?	-1%	-26%	0	?	.
COc1ccc(N2CCN(S(=O)(=O)CCNC(=O)Cc3ccc(Cl)cc3)CC2)cc1	3%	.	.	.	-23%	.
CCCNC(=O)c1cc(-c2ccco2)on1	9.2µM*	-30%	?	-57*	9.2µM*	?
OC(c1ccccc1)(c1nc(-c2cccc(F)c2)cs1)C(F)(F)F (configuration not stated)	?	18µM*	?	3	?	.
COc1ccc(NC(=O)CN2C(=O)COc3ccc(S(=O)(=O)Nc4ccccc4)cc32)cc1	-26%	.	.	.	-15%	.
CNS(=O)(=O)c1cc(-c2nnc(N3CCOCC3)c3ccccc23)ccc1C	-1%	7%	-1%	16	-3%	.
CC(=O)NCc1ccc(C(=O)COC(=O)COc2ccc(Cl)c(C)c2)s1	-30%	5%	0%	5	-1%	22%
O=C(O)CCc1ccc(-c2ccc(Cl)cc2)n1-c1cccc(C(F)(F)F)c1	-2%	.	.	.	-14%	.
CN(C(=O)CSc1nc2ccccc2n1CC(=O)N(C)C1CCCCC1)c1ccccc1	?	.	.	.	18µM*	.
COc1ccc(C(=O)CN2C3=NCCCN3c3ccccc32)cc1OC	21µM*	-12%	-11%	-9	16µM*	?
CC[C@]12c3[nH]c4ccc(OC)cc4c3CCN1C(=O)C(CC(=O)NCCCN(C)C)C[C@@H]2C(=O)N1CCN(C(=O)c2ccco2)CC1 (some centres not stated)	-2%	16%	10%	-4	-9%	27%
O=C(NCCc1ccccc1)c1coc(=O)c(Br)c1	0.82µM*	21µM*	23µM*	-99*	0.58µM*	?
CC(C)Cc1nc2sc3c(c2c(=O)n1N)CC(C(C)C)OC3 (configuration not stated)	16µM*	20%	?	-2	2.6µM*	?
N#Cc1sc(NCc2cccc(Cl)c2)nc1Cl	10%	23µM*	?	-17	?	?
O=C(C1CCN(Cc2cc(Cl)ccc2O)CC1)N1CCN(Cc2ccccc2)CC1	?	-12%	-23%	-6	21µM*	-14%
COc1ccc(CCNc2nc(-c3ccncc3)cs2)cc1OC	21µM*	-14%	-20%	-21	?	?
O=S(=O)(c1cnccc1N1CCN(CCO)CC1)N1CCCCC1	13%	3%	11%	12	4%	?
SMILES	DT40 TDP1 CPT	HT1080NT lethal	HT1080 IDH1KD tx	IL-1B inflam inh	DT40 TDP1 no CPT	ELG1 repair inh
COc1cc(NC(=O)[C@@H]2O[C@H](CO)[C@@H](O)[C@H]2O)cc(OC)c1OC	2%	24%	7%	5	1%	.
NS(=O)(=O)c1ccc(CCNC(=O)c2coc3ccccc3c2=O)cc1	2%	?	-11%	20	-14%	2%
COc1ccc(CNC(=O)C2(C)Cc3c(-c4cccc(C(N)=O)c4)ccnc3O2)cc1OC (configuration not stated)	-4%	-10%	-13%	5	?	.
CCc1c(C2(O)CCCCC2)[nH]c2ccc(C(F)(F)F)cc12	18µM*	?	-12%	-52*	?	-12%
CCOC(=O)Nc1ccc2c(c1)N(C(=O)OCCN(C)C)c1ccccc1CC2	18µM*	-2%	-12%	-1	?	19%
CN(C)CCCN1C(=O)c2cccc3c([N+](=O)[O-])ccc(c23)C1=O	2.3µM*	?	5.8µM*	-51*	2.3µM*	13µM*
CC1CN(C(=O)COc2ccc3c(-c4ccccc4)cc(=O)oc3c2)CC(C)O1 (configuration not stated)	-26%	0%	6%	16	-41%	-17%
O=C(/C=C/c1ccccc1)Nc1ccc(Cl)cn1	2.6µM*	?	4.6µM*	0	3.3µM*	?
O=C(Nc1ccccc1C(=O)Nc1ccccc1C(=O)O)c1ccccc1	?	?	?	39	12µM*	1%
CCS(=O)(=O)c1oc(-c2ccc(F)cc2)nc1S(=O)(=O)c1ccc(Br)cc1	0.92µM*	.	.	.	1.2µM*	.
CCOc1cc(C(=O)NCc2ccc3c(c2)CCN3C(=O)c2ccc(F)cc2)cc(OCC)c1OCC	?	.	.	.	26µM*	.
CCOc1ccc(NC(=O)CSc2nc(C)c3c(c2C#N)CCCC3)cc1	-4%	7%	0%	-15	-24%	?
CN(C)CCCN(C(=O)c1ccco1)c1nc2ccc(Br)cc2s1	23µM*	23µM*	21µM*	-70*	23µM*	?
CCOc1ccc(C(=O)NCC(C)C)cc1	3%	3%	6%	-8	-1%	.
CCC(CO)NC(=O)C(=O)Nc1c2c(nn1-c1ccc(F)cc1)CSC2 (configuration not stated)	-6%	.	.	.	3%	.
CC1=CC(C)(C)N(C(=O)c2ccccc2)c2ccccc21	-1%	12%	10%	-11	-12%	-13%
CCc1ccc(NS(=O)(=O)c2ccc(-c3cc(C)no3)cc2)cc1	13µM*	.	.	.	13µM*	.
Cc1cc2c(=O)n(Cc3ccco3)c(SCC(=O)N3CCCc4ccccc43)nc2s1	?	?	-23%	-67*	?	?
COc1ccc(C(=O)N2CCN(c3nc4ccccc4o3)CC2)cc1OC	16µM*	?	-1%	17	21µM*	?
Cc1ccc(Sc2c(C)[nH]n(C(C)(C)C)c2=O)cc1	-24%	-2%	1%	1	-11%	-3%
